Screening data as filed in PubChem BioAssay.
KDM5B inh – inhibitors of human KDM5B histone demethylase | Q9UGL1 | KDM5B demethylase, FDH-coupled NADH fluorescence (FDH is formaldehyde dehydrogenase) | Potency, µM (titrated, usually from 57.7 µM), most hits filed as inhibitors | 220,000 tested, 2.6% active | AID 1347165; active = well fitted inhibition curve with a large enough effect; note: 0% is about no effect; nearly all actives have a fitted effect of over 70% in size
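Measured: NADH fluorescence change, 30 min, RT. System: KDM5BΔAP 200 nM final, H3K4me3 peptide, α-KG, Fe(II), ascorbate, NAD⁺ plus FDH, pH 7.5 HEPES. Compounds: titrated, 10 min pre-incubation with enzyme.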
Starred values were filed as active, the others as inactive. The full list was thinned out, with hits kept by preference. Potency is the fitted concentration of half-maximal effect.

Results for CC(C)Cc1cc(CNc2nccc(-c3cc(C(=O)O)ccn3)n2)no1 ?
KDM5B inh: 32µM*

Results for COc1ccc(F)cc1-c1ccc(C=O)cc1 ?
KDM5B inh: 50µM*

Results for Cc1ccc(NCCC(=O)O)cc1 ?
KDM5B inh: inactive

What do the screens show for `O=C(CN1CCN(S(=O)(=O)Cc2ccccc2)CC1)Nc1cccc(Cl)c1`?
KDM5B inh: inactive

What do the screens show for `CS(=O)(=O)N(C1CCOCC1)C1CN(C(=O)c2n[nH]c3ccccc23)C1`?
KDM5B inh: inactive

How did Cc1ccc(CNC(=O)N2CCCCCCNC(=O)[C@@H]3C[C@@H](C(=O)NCCc4cnc[nH]4)C[C@@H]32)cc1 do in these assays?
KDM5B inh: inactive

Results for CCCC(C)(C)NC(=O)Cc1ccc(OC)c(OC)c1 ?
KDM5B inh: inactive

What do the screens show for `CN(CC1CCOC1)C(=O)NCc1cccc(F)c1` (stereo not given)?
KDM5B inh: inactive

How did Cc1ccc(/C=C/C(=O)c2ccc(C#N)cc2)s1 do in these assays?
KDM5B inh: inactive

How did Cc1cc(CN2C[C@@H](CO)[C@H](c3ccccn3)C2)n(C)n1 do in these assays?
KDM5B inh: inactive

How did Cc1ccc(-c2cc3c(=O)n(CCNC(=O)c4ccccc4F)ccn3n2)cc1C do in these assays?
KDM5B inh: 20µM*

How did CCOc1cccc(-c2noc(-c3nnn4c3COC(c3ccc(OC)cc3)C4)n2)c1 (stereo not given) do in these assays?
KDM5B inh: 18µM*

How did NCc1cccc(-c2ccc3c(c2)C(=O)N2CC[C@H](NC(=O)NC4CCCCC4)[C@H]2C(=O)N3)c1 do in these assays?
KDM5B inh: inactive

Results for COC(=O)c1cccc(-c2nc(C3CC(=O)N(c4ccc(Cl)cc4)C3)no2)c1 (stereo not given) ?
KDM5B inh: inactive

How did COc1ccc(Cc2nnc(SCC(=O)Nc3ccc(Br)c(C)c3)n2C)cc1 do in these assays?
KDM5B inh: inactive

Results for CCOc1ccccc1CNC(=O)CCn1ccc(C)n1 ?
KDM5B inh: inactive

Results for CCCCCCC(=O)Nc1c(C)cccc1C ?
KDM5B inh: inactive

How did Cc1ncsc1CN(Cc1ccccc1)C(=O)CCn1nnnc1CN1CCOCC1 do in these assays?
KDM5B inh: inactive

What do the screens show for `Cc1ccnc(N2CCC(O)(c3ccc(F)cc3)CC2)n1`?
KDM5B inh: 28µM*

How did Cc1ccc(-n2nnnc2C2(Nc3ccccc3C)CCCCC2)cc1 do in these assays?
KDM5B inh: inactive

Results for O=C(c1cc(F)ccc1F)N1CCC(n2cc(-c3nc(C4CC4)no3)nn2)C1 (stereo not given) ?
KDM5B inh: inactive

How did N#C/C(=C\c1ccc(-c2cccc(Cl)c2)o1)c1nc2ccccc2[nH]1 do in these assays?
KDM5B inh: inactive

How did Cc1cc(C(F)(F)F)nn1CC(=O)NCCn1c(C)cnc1C1CCC1 do in these assays?
KDM5B inh: inactive

What do the screens show for `COc1cc(OC)c(-c2c(-c3ccccc3)ncn2CCF)cc1OC`?
KDM5B inh: 25µM*

Results for CCn1ccnc1CN(C)C(=O)c1cc(-c2cnc(C)nc2)nc2cc(F)ccc12 ?
KDM5B inh: inactive

How did O=C1Nc2ccccc2NC12CCN(Cc1c(F)cccc1Cl)CC2 do in these assays?
KDM5B inh: inactive

Results for COCc1nc(-c2ccc(OC3CCN(S(=O)(=O)c4c(C)noc4C)C3)cc2)no1 (stereo not given) ?
KDM5B inh: inactive

What do the screens show for `COCCn1ccc2c(C3=CCOCC3)nc(-c3cccc(N[S+](C)(=O)[O-])c3)cc21`?
KDM5B inh: inactive

What do the screens show for `O=C(NC[C@H]1OC[C@@H](NC2CCCCC2)[C@@H]1O)c1cccs1`?
KDM5B inh: inactive

What do the screens show for `COc1ccc([S+](=O)([O-])c2nnn3c2nc(N2CCC(F)CC2)c2ccccc23)cc1`?
KDM5B inh: 79µM*

What do the screens show for `COc1ccc(NC(=O)CC2CCCN(c3cnn(CC4CC4)c(=O)c3)C2)cc1` (stereo not given)?
KDM5B inh: inactive

What do the screens show for `CC(C)C(NC(=O)c1ccccc1I)c1cccs1` (stereo not given)?
KDM5B inh: inactive

Results for O=C(NCc1cccc(F)c1)c1cnc2c(c1)N(Cc1ccccc1)CCC2 ?
KDM5B inh: 5.6µM*

Results for COc1cccc(-c2noc(N3CCCC3)n2)c1OC ?
KDM5B inh: inactive

Results for CCOC(=O)CCCOc1cccn2c(=O)c(-c3cc(C)n(-c4ccc(Cl)cc4)n3)c(C)nc12 ?
KDM5B inh: 25µM*

What do the screens show for `CC(C)(C)c1ccc(-c2nnc(SCc3nc4ccccc4o3)o2)cc1`?
KDM5B inh: inactive

What do the screens show for `CCCOCCNC(=O)c1c(C)noc1-c1cc(OC)cc(OC)c1`?
KDM5B inh: inactive
